{"source": "PubChem BioAssay AID1850", "about": "(Southern Research Specialized Biocontainment Screening …, 2009)", "note": "Screen size: about 310,000 compounds; about 1,000 (0.32%) were called active. No rule for the calls is given here. Only a sample is shown. Measured potencies and affinities stand elsewhere."}
{"experiment": "PhoP regulon inhibitors, Salmonella typhi PhoP promoter GFP reporter, confirmatory (AID 1850);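 also: 0% = induced wells with vehicle and 100% = uninduced wells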", "settings": "fluorescence, 4 h, at 50 µM, hits give high values"}
{"molecule": "C[n+]1ccccc1/C=C/c1ccc(F)c(F)c1", "inhibition": "-2.41% (inactive)"}
{"molecule": "N#Cc1ccccc1OCC(O)CS(=O)(=O)c1ccccc1", "note": "(stereo unspecified)", "inhibition": "8.05% (inactive)"}
{"molecule": "Cc1ccc(NNC(=O)c2cc(C(C)(C)C)nn2Cc2ccccc2)cc1", "inhibition": "1.12% (inactive)"}
{"molecule": "Cc1cc(C)cc(NS(=O)(=O)c2csc(C(N)=O)c2)c1", "inhibition": "-4.13% (inactive)"}
{"molecule": "N#Cc1c(C(F)(F)F)cc(Cc2ccccc2)nc1SCC(=O)NCC(=O)O", "inhibition": "-9.26% (inactive)"}
{"molecule": "Cc1ccc2oc(=O)c3cc(C(=O)NCCCN4CCc5ccccc5C4)sc3c2c1", "inhibition": "-1.04% (inactive)"}
{"molecule": "Cc1c(OCC(=O)N[C@@H](Cc2c[nH]c3ccccc23)C(=O)O)ccc2c1oc(=O)c1ccccc12", "inhibition": "4.69% (inactive)"}
{"molecule": "CCOC(=O)C1CCCN(C(=O)c2ccc3nc(-c4ccccc4)c(-c4ccccc4)nc3c2)C1", "note": "(stereo unspecified)", "inhibition": "5.36% (inactive)"}
{"molecule": "CCCc1nc2sc(C(=O)OCC)c(N)c2c2c1COC(C)(C)C2", "inhibition": "0.3% (inactive)"}
{"molecule": "O=C(CSc1nccc(=O)[nH]1)Nc1ccc(Br)c(Cl)c1", "inhibition": "4.82% (inactive)"}
{"molecule": "CCN(CC)C(=O)CSc1nc(COc2ccccc2)nc2ccccc12", "inhibition": "-0.33% (inactive)"}
{"molecule": "CC[C@H](C)[C@@H](CNC)NC[C@@H](Cc1ccc(O)cc1)NCC(C)(C)C", "inhibition": "4.52% (inactive)"}
{"molecule": "CC[C@@H](C)[C@H](CN[C@H](CNC)[C@@H](C)O)NCCc1ccc(OC)cc1", "inhibition": "4.36% (inactive)"}
{"molecule": "O=C(O)CCCC(=O)NCCCCc1ccccc1", "inhibition": "-10.7% (inactive)"}
{"molecule": "CCCCCSc1cc(O)c(C(CNC)C(C)C)cc1OC", "note": "(stereo unspecified)", "inhibition": "-3.45% (inactive)"}
{"molecule": "CCCCCSc1cc(OC)c(CCN)cc1OC", "inhibition": "15.9% (inactive)"}
{"molecule": "CCCCCSc1cc(OC)c(CCN(C)C)cc1OC", "inhibition": "11.2% (inactive)"}
{"molecule": "COc1cc2ccc3c(CCN(C)C)cc(OC)c(OC)c3c2cc1OC", "inhibition": "13.6% (inactive)"}
{"molecule": "CNCCc1ccc(OC)c(OC)c1", "inhibition": "10.9% (inactive)"}
{"molecule": "CCCCCCSc1cc(-c2nc3cc(C)ccn3c2NCCCC)ccc1OC", "inhibition": "0.7% (inactive)"}
{"molecule": "Cc1ccccc1S(=O)Cc1ccc(C(=O)NC2CCN(Cc3ccccc3)CC2)o1", "note": "(stereo unspecified)", "inhibition": "-1.02% (inactive)"}
{"molecule": "COCC1CCN(C(=O)C2CCC(=O)N(CCc3cccc(F)c3)C2)CC1", "note": "(stereo unspecified)", "inhibition": "-0.82% (inactive)"}
{"molecule": "COc1cc(/C=N/N2CCN(c3ccc(Cl)cc3)CC2)cc(OC)c1OC(C)=O", "inhibition": "-1.44% (inactive)"}
{"molecule": "CC(=O)N1CCN(c2ccc(NC(=O)c3cccc(Cl)c3)cc2)CC1", "inhibition": "13.2% (inactive)"}
{"molecule": "O=C(CCS(=O)(=O)c1ccc(Cl)cc1)Nc1nc(-c2ccncc2)cs1", "inhibition": "-19.9% (inactive)"}
{"molecule": "Cc1ccc(C(=O)CC(=O)c2ccccc2)cc1", "inhibition": "2.22% (inactive)"}
{"molecule": "Cc1ccc(C(=O)Nc2ccccc2Sc2ccccc2)cc1", "inhibition": "8.29% (inactive)"}
{"molecule": "Cc1cc(Nc2cccc(C(F)(F)F)c2)n2nc(C)nc2n1", "inhibition": "2.14% (inactive)"}
{"molecule": "Clc1ccc2c(c1)C(OC1CN3CCC1CC3)c1ccccc1CS2", "note": "(stereo unspecified)", "inhibition": "-1.82% (inactive)"}
{"molecule": "Brc1ccc2c(c1)C(C1=NCCN1)c1ccccc1CS2", "note": "(stereo unspecified)", "inhibition": "-3.48% (inactive)"}
{"molecule": "COc1ccc(C(=O)NCCCOC(=O)c2ccc(OC)cc2)cc1", "inhibition": "-6.57% (inactive)"}
{"molecule": "CCOC(=O)c1sc(=NC(=O)c2ccc(F)cc2)n(C)c1C", "inhibition": "0.21% (inactive)"}
{"molecule": "Cc1cc(N2CCC(C)CC2)nc(-c2ccccc2O)n1", "inhibition": "-7.47% (inactive)"}
{"molecule": "Cc1cc(N2CCN(C3CCCCC3)CC2)nc2cccc(O)c12", "inhibition": "40.7% (inactive)"}
{"molecule": "CN(C)c1ccc(/C=N/NC(=O)c2cccc(C(=O)N/N=C/c3ccc(N(C)C)cc3)n2)cc1", "inhibition": "-1.09% (inactive)"}
{"molecule": "COc1ccc(-c2ccc(=O)n(CC(=O)Nc3cccc(O)c3)n2)cc1OC", "inhibition": "-4.09% (inactive)"}
{"molecule": "O=c1cc(CN2CCN(C/C=C/c3ccccc3)CC2)c2cc(O)c(-c3ccccc3)cc2o1", "inhibition": "1.7% (inactive)"}
{"molecule": "O=c1cc(CN2CCN(C/C=C/c3ccccc3)CC2)c2cc(O)ccc2o1", "inhibition": "0.2% (inactive)"}
{"molecule": "COc1cc(C(=O)NCC(=O)OCC(=O)Nc2nnc(-c3ccccc3)o2)cc(OC)c1OC", "inhibition": "1.32% (inactive)"}
{"molecule": "COc1cccc(NS(=O)(=O)c2nc3nc(C)cc(C)n3n2)c1", "inhibition": "5.81% (inactive)"}
{"molecule": "Cc1cc(C)n2nc(S(=O)(=O)NC(C)(C)C)nc2n1", "inhibition": "-11.7% (inactive)"}
{"molecule": "CCOc1cc2[nH]c(=O)n(CCCC(=O)NCc3ccco3)c(=O)c2cc1OCC", "inhibition": "-5.99% (inactive)"}
{"molecule": "O=C(CNS(=O)(=O)/C=C/c1ccccc1)OC1CCOC1=O", "note": "(stereo unspecified)", "inhibition": "-7.99% (inactive)"}
{"molecule": "Cc1cc(C)n(C(C[N+](=O)[O-])c2ccc(Cl)cc2)n1", "note": "(stereo unspecified)", "inhibition": "17.4% (inactive)"}
{"molecule": "COc1ccc(C(C[N+](=O)[O-])n2nc(C)cc2C)cc1", "note": "(stereo unspecified)", "inhibition": "3.95% (inactive)"}
{"molecule": "O=C(NCCCc1ccncc1)C1CCC(=O)N(Cc2ccc(Cl)cc2)C1", "note": "(stereo unspecified)", "inhibition": "2.99% (inactive)"}
{"molecule": "CC(C)(C)NC(=S)NNC(=O)[C@H]1C[C@@H]1c1ccccc1", "inhibition": "-2.2% (inactive)"}
{"molecule": "Cc1cccc(OCCCCn2c(CO)nc3ccccc32)c1", "inhibition": "1.97% (inactive)"}
{"molecule": "CCCCCOC(=O)Cn1c(=O)oc2ccc(C)cc21", "inhibition": "-6.52% (inactive)"}
{"molecule": "CCCCCCCCCCOC(=O)Cn1c(COc2ccccc2)[n+](C)c2ccccc21", "inhibition": "0.36% (inactive)"}
{"molecule": "CCCCOC(=O)Cn1c(=N)n(CCC)c2ccccc21", "inhibition": "-6.14% (inactive)"}
{"molecule": "CCCCCOC(=O)Cn1c(=O)oc2ccccc21", "inhibition": "4.41% (inactive)"}
{"molecule": "CN(C)C(=O)Oc1cccc(OCc2n(C)c3ccccc3[n+]2C)c1", "inhibition": "-12.8% (inactive)"}
{"molecule": "CCCCOC(=O)Cn1c2ccc(OC)cc2c2nc3ccccc3nc21", "inhibition": "-14.3% (inactive)"}
{"molecule": "CCCCOC(=O)Cn1c(=O)n(CC(=O)OCCCC)c2ccccc21", "inhibition": "2.5% (inactive)"}
{"molecule": "C=C(C)Cn1c(SCC(=O)N/N=C/c2ccccc2)nc2ccccc2c1=O", "inhibition": "2.73% (inactive)"}
{"molecule": "CCOC(=O)C1CCCN(C(=O)CSc2ccccc2)C1", "note": "(stereo unspecified)", "inhibition": "0.88% (inactive)"}
{"molecule": "CC(C)(C)c1cc(NS(=O)(=O)c2cccs2)no1", "inhibition": "2.79% (inactive)"}
{"molecule": "CC(C)NC(=O)C1CCCN(S(=O)(=O)c2cccc3nonc23)C1", "note": "(stereo unspecified)", "inhibition": "5.72% (inactive)"}
{"molecule": "CSc1cnc2c(N)nc(N(C)C)nc2n1", "inhibition": "-2.44% (inactive)"}
{"molecule": "CCOc1cc(NC(=O)C2CC2)c(OCC)cc1NC(=O)CCn1nnc2ccccc21", "inhibition": "0.44% (inactive)"}
